Experimental findings from PubChem BioAssay (NCATS) are described below.

Inconclusive results are not listed. Unmarked numbers belong to inactive results. The list shows a part of the results. Activity calls are given as the source filed them. Calls come from the whole dose curve; as a rule, active = well fitted curve in the direction sought with a large enough effect; inconclusive = small, poorly fitted or top-dose-only effect, or another doubt; inactive = no such curve, though single readings can be large; an effect the other way counts as inactive or inconclusive.

Test [1] addresses Rap guanine nucleotide exchange factor 3 (Homo sapiens) (UniProt O95398). As to the kind of experiment: Confirmatory qHTS for agonist of cAMP-regulated guanine nucleotide exchange factor 3 (EPAC1) (AID 1645881).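 Note: EPAC1 catalysed release of BODIPY-GDP from Rap1B seen as fluorescence loss; 100% = effect of cAMP agonist control; nearly all actives have a fitted effect of over 75% in size.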 The following applies: EPAC1 Rap1B BODIPY-GDP exchange fluorescence; series mostly up to 154 µM. For orientation: qHTS replaces the single test concentration by a dilution series.

Test [2] concerns the target Rap guanine nucleotide exchange factor 4 (Homo sapiens) (UniProt Q8WZA2). The experiment in a line: Confirmatory qHTS for agonist of cAMP-regulated guanine nucleotide exchange factor 4 (EPAC2) (AID 1645884).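 Note: nucleotide exchange releases bodipy-GDP from Rap1 and this lowers its fluorescence; % is set by controls: 0 for no effect and ±100 for the full control effect; nearly all actives have a fitted effect of over 65% in size.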 The following applies: EPAC2 GEF activity, Rap1B-BODIPY-GDP fluorescence; series mostly up to 154 µM.
The target is the same in test [3]. As to the kind of experiment: Confirmatory qHTS for antagonist of cAMP-regulated guanine nucleotide exchange factor 4 (EPAC2) (AID 1645885). For activity change, negative = inhibition: % is set by controls: 0 for no effect and ±100 for the full control effect. Note: nearly all actives have a fitted effect of over 25% in size. Note: potency is the fitted concentration of half-maximal effect. The following applies: EPAC2 Rap1B-BODIPY-GDP exchange fluorescence, biochemical; series mostly up to 12.7 µM.
For test [4], the target named is Rap guanine nucleotide exchange factor 3 (Homo sapiens) (UniProt O95398). The experiment in a line: Counterscreen qHTS for agonist of cAMP-regulated guanine nucleotide exchange factor 3 (EPAC1) (AID 1645889). Note: % of control where 0% means no effect; nearly all actives have a fitted effect of over 40% in size. The following applies: EPAC1 Rap1B-BODIPY-GDP exchange, fluorescence; series mostly up to 154 µM. The method in brief: (§1)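 Measured: fluorescence of BODIPY-GDP bound to Rap1B, which falls as exchange proceeds. Conditions include 50 uM competing GDP, 5 and 30 min reads, and a later cAMP challenge for antagonist detection.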
Chain of Rap guanine nucleotide exchange factor 3 (Homo sapiens) (O95398 whole entry, looked up): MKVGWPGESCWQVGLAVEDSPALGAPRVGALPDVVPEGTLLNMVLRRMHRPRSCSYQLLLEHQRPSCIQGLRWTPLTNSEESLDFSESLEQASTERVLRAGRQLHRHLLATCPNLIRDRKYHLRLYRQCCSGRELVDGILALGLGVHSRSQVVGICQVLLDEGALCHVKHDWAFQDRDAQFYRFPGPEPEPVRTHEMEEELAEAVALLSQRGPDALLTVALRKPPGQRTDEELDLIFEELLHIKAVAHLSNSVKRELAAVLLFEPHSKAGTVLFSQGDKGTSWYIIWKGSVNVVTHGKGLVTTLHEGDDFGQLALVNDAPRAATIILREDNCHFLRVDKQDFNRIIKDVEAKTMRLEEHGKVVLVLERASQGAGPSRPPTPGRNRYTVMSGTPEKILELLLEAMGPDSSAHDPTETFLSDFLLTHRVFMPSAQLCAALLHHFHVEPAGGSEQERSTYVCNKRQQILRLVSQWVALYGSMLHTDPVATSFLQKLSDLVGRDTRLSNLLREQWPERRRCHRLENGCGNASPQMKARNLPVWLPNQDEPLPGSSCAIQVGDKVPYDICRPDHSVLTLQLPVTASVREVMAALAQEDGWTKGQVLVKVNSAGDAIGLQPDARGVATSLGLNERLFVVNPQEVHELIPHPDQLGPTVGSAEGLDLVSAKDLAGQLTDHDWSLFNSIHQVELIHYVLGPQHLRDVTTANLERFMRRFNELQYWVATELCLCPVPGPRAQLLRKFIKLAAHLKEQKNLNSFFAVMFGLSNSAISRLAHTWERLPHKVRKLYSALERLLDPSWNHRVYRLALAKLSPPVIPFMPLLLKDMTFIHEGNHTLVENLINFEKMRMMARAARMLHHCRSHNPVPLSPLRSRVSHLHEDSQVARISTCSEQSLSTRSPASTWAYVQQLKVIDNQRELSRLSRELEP

In test [5] the target is DNA polymerase eta (Homo sapiens) (UniProt Q9Y253). The experiment in a line: qHTS for Inhibitors of Polymerase Eta: Confirmatory Assay for Cherry-picked Compounds (AID 720502). Note: potency is the fitted concentration of half-maximal effect. The following applies: Pol eta primer extension, TAMRA/BHQ fluorescence, 10 min. The method in brief:
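The reaction starts with 50 nM final labeled DNA substrate added to Pol eta (10 nM) that had sat with compound for 15 min. TAMRA emission at 598 nm is read at 0 and 10 min.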

The target in test [6] is Rap guanine nucleotide exchange factor 3 (Homo sapiens) (UniProt O95398). The experiment in a line: Counterscreen qHTS for antagonist of cAMP-regulated guanine nucleotide exchange factor 3 (EPAC1) (AID 1645888). Note: % of control where 0% means no effect. The note with it: Rap1B-BODIPY-GDP nucleotide exchange, fluorescence; series mostly up to 154 µM. The method in brief:
as §1
(The purpose of a counterscreen is to sort out artefacts and off-target activity.)

Chain of Rap guanine nucleotide exchange factor 4 (Homo sapiens) (Q8WZA2 whole entry, looked up): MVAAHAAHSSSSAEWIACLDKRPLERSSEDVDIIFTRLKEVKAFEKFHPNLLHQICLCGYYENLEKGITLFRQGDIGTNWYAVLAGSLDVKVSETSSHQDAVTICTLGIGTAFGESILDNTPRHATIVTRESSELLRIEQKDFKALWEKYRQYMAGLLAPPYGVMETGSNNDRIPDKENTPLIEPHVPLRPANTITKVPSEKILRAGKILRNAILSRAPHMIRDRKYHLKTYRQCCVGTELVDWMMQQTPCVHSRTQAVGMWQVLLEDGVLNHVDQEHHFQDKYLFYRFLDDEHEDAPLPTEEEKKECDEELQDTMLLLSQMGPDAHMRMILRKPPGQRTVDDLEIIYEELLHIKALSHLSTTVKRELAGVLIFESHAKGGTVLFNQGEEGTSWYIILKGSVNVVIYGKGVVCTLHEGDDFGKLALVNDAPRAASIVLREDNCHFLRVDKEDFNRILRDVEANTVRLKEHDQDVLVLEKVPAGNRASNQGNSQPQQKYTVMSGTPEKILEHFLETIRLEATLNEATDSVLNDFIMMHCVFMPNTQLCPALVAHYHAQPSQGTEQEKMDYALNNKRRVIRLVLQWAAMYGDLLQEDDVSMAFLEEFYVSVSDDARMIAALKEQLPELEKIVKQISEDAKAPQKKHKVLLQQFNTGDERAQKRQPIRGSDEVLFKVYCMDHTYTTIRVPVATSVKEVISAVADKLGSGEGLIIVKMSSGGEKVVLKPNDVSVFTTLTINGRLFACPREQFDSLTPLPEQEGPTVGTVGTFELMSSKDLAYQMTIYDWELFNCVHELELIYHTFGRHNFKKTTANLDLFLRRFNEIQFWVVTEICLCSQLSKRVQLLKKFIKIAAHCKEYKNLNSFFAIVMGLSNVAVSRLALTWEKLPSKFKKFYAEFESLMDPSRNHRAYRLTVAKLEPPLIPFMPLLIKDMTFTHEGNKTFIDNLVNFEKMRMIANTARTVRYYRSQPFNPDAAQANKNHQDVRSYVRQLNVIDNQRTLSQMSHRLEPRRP
Chain of DNA polymerase eta (Homo sapiens) (Q9Y253 whole entry, looked up): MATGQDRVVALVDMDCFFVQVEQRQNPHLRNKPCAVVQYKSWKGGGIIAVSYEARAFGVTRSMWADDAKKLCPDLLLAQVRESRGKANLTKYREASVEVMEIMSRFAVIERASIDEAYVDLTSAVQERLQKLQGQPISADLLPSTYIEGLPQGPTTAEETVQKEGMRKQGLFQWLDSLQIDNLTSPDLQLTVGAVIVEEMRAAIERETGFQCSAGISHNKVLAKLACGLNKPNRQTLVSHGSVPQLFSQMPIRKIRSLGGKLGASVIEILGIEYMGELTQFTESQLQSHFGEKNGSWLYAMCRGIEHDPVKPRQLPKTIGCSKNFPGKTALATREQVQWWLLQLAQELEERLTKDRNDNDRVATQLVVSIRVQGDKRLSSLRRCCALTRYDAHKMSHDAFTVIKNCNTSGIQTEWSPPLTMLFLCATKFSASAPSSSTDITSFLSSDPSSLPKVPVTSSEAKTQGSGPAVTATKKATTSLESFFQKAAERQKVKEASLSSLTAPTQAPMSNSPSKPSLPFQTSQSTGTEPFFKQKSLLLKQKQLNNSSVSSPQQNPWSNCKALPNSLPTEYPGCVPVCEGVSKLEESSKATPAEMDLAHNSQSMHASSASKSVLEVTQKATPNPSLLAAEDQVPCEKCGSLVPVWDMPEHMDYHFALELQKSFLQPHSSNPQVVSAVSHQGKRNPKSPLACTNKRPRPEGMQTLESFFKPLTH

Consider `O=C(O)c1cccc(Nc2ccc([N+](=O)[O-])c3nonc23)c1`, for which the Potency entry in test [1], in test [2], in test [3] and in test [4] was “inactive” throughout.

Consider `CC(C)(C)c1ccc(S(=O)(=O)NC(=O)C2(C)CCN2C(=O)Cc2ccc(-c3ccccc3)cc2)cc1` (stereo not drawn), for which the Potency entry in test [1] and in test [3] was “inactive” each time. Also, the activation in test [2] is -4.75% [at 17.1 µM, percent relative to cAMP agonist control]; in test [4], 6.27% [at 30.8 µM].

As for `C[C@H](CO)N1C[C@H](C)[C@@H](CN(C)Cc2ccc(Cl)c(Cl)c2)Oc2c(NC(=O)CCC(F)(F)F)cccc2C1=O`, the Potency result in test [1], in test [2] and in test [4] was “inactive” in each case. The Potency in test [3] was 19 µM (active).

With `CC(=O)N(CCC(c1ccco1)C(C)C)Cc1ccc(Cl)cc1` (stereo not drawn), the Potency result in test [1], in test [2], in test [3] and in test [4] was “inactive” each time.

`Nc1cc(OC(=O)c2cccs2)nn1S(=O)(=O)c1ccc(F)cc1`: the Potency entry in test [1], in test [2] and in test [4] was “inactive” in each case. Moreover, in test [3], the Potency is 84.9 µM (active).

`FC(F)(F)c1cccc(CN2CCC(c3cc(-c4cccs4)n[nH]3)CC2)c1`: the Potency entry in test [1], in test [2], in test [3] and in test [4] was “inactive” in each case.

Turning to `Cc1cc2c(cc1C)C(c1ccccc1OC(C)C)CC(=O)N2` (stereo not drawn), the Potency entry in test [1], in test [2] and in test [4] was “inactive” throughout. For the same compound, the Potency in test [3] was 33.8 µM (active).

With `CCC(NC(=O)c1ccccc1NC(=O)c1ccco1)C(=O)NNC(=O)c1ccc(OC)cc1` (stereo not drawn), the Potency result in test [1] and in test [3] was “inactive” throughout. Also, the activation in test [2] is 0.808% [at 17.1 µM, percent relative to cAMP agonist control]; in test [4], 9.27% [at 30.8 µM].

For the compound `CCCC[C@H]1COCCS(=O)(=O)N1Cc1ccc(Br)cc1`, the Potency result in test [1], in test [2], in test [3] and in test [4] was “inactive” in each case.

Turning to `CNC(=O)c1ccc(Nc2nnc(-c3ccc(O)cc3)c3ccccc23)cc1`, the Potency entry in test [1], in test [2], in test [3] and in test [4] was “inactive” each time.

In the case of `CC(C)CCOP(=O)(c1ccc(N(C)C)cc1)C(O)c1ccc(Cl)cc1Cl` (stereo not drawn), the Potency entry in test [1], in test [2] and in test [4] was “inactive” each time. In addition, the Potency in test [3] was 19 µM (active).

Turning to `CCCCCC(=O)N1c2ccccc2C(C)(c2ccccc2)CC1(C)C` (stereo not drawn), the Potency result in test [1], in test [2], in test [3] and in test [4] was “inactive” throughout.

Turning to `O=C(O)CCCC(=O)N1CCN(c2nc(-c3ccccc3Cl)c3cc(Br)ccc3n2)CC1`, the Potency entry in test [1], in test [2] and in test [4] was “inactive” each time. Moreover, the Potency in test [3] is 13.5 µM (active).

Turning to `CC(C)(C)OC(=O)N1CCC(c2c(C(=O)NCCN3CCC(Cc4ccccc4)CC3)cnn2-c2cccc(Cl)c2)CC1`, the Potency entry in test [1], in test [2], in test [3] and in test [4] was “inactive” each time.

As to `O=Nc1c(O)n(Cc2cccc(C(F)(F)F)c2)c2ccccc12`, the Potency entry in test [1], in test [2] and in test [4] was “inactive” throughout. Besides, the Potency in test [3] is 47.8 µM (active).

On to `COc1cc(/C=C(\C#N)C(=O)Nc2ccccc2C(=O)O)cc(Cl)c1OC`, for which the Potency result in test [1], in test [2], in test [3] and in test [4] was “inactive” in each case.

Regarding `CCCc1nc2ccc(C(=O)OC)cn2c1Cc1ccccc1C(F)(F)F`, the Potency result in test [1], in test [2] and in test [4] was “inactive” each time. In addition, the Potency in test [3] was 30.1 µM (active).

Consider `O=C(O)CN1C(=O)/C(=C\c2cccc(OCc3ccc(F)cc3)c2)SC1=S`, for which the Potency entry in test [1] and in test [3] was “inactive” in each case. In addition, the activation in test [2] was 1.62% [at 17.1 µM, percent relative to cAMP agonist control]; in test [4] it was 14.2% [at 30.8 µM].

Consider `O=C(COC(=O)c1ccc([N+](=O)[O-])s1)NCc1ccccc1`, for which the Potency entry in test [1], in test [2], in test [3] and in test [4] was “inactive” throughout.

Take `CC(C)(C)Cc1c(-c2ccco2)nc2ccc(Cl)cn12`: the Potency result in test [1] and in test [3] was “inactive” throughout. For the same compound, the activation in test [2] is 1.87% [at 17.1 µM, percent relative to cAMP agonist control]; in test [4] it was 3.65% [at 30.8 µM].

Consider `C=CC(C)N1C(=O)S/C(=C\c2ccc(N3CCOCC3)cc2C)C1=O` (stereo not drawn), for which the Potency result in test [1], in test [2] and in test [4] was “inactive” in each case. Also, the Potency in test [3] was 84.9 µM (active).

Regarding `O=C(NCc1ccc(OC(F)(F)F)cc1)C1CC(c2ccccc2C(F)(F)F)=NO1` (stereo not drawn), the Potency result in test [1] and in test [3] was “inactive” throughout. Besides, the activation is 4.05% [at 17.1 µM, percent relative to cAMP agonist control] in test [2] and 3.19% [at 30.8 µM] in test [4].

For the compound `C[C@H]1CN([C@@H](C)CO)S(=O)(=O)c2ccc(Br)cc2O[C@@H]1CN(C)Cc1ccccc1`, the Potency entry in test [1], in test [2] and in test [4] was “inactive” in each case. Also, the Potency in test [3] is 23.9 µM (active).

In the case of `Cc1cc(C)cc(N(CC(=O)Nc2ccc(C(F)(F)F)cc2)S(=O)(=O)c2c(C)[nH]c(=O)[nH]c2=O)c1`, the Potency result in test [1], in test [2], in test [3] and in test [4] was “inactive” each time.

On to `CCCc1[nH]c2ccc(C(=O)OC)cc2c1CCC`, for which the Potency result in test [1], in test [2] and in test [4] was “inactive” throughout. Besides, the Potency in test [3] is 19 µM (active).

For the compound `OC(c1ccccc1)(c1nc(-c2cccc(C(F)(F)F)c2)cs1)C(F)(F)F` (stereo not drawn), the Potency entry in test [1], in test [2], in test [3] and in test [4] was “inactive” in each case.

For `Cc1ccnc(NC(=O)C2CCN(S(=O)(=O)c3cccc(C(F)(F)F)c3)CC2)c1`, the Potency result in test [1], in test [2], in test [3] and in test [4] was “inactive” each time.

For the compound `Cc1cccc(N2CC(C(=O)Nc3nnc(SCC(=O)NCC4CCCO4)s3)CC2=O)c1` (stereo not drawn), the Potency result in test [1], in test [2], in test [3] and in test [4] was “inactive” in each case.

`CN(CC(=O)Nc1ccc(F)cc1)C(=O)COC(=O)C1CCN(c2ccc(C(F)(F)F)cn2)CC1`: the Potency entry in test [1], in test [2], in test [3] and in test [4] was “inactive” throughout.

Regarding `CCN(Cc1ccccc1)S(=O)(=O)c1cc2c3c(c1)CCN3C(=O)CC2`, the Potency result in test [1] and in test [3] was “inactive” throughout. Besides, the activation was 0.922% [at 17.1 µM, percent relative to cAMP agonist control] in test [2] and -5.83% [at 30.8 µM] in test [4].

Consider `CCC[C@H]1CC(=O)C=C(c2ccsc2)ON1C(=O)OC(C)(C)C`, for which the Potency entry in test [1], in test [2], in test [3] and in test [4] was “inactive” each time.

With `COc1ccc(N2C(=O)CSC23C(=O)N(Cc2cccc(C(F)(F)F)c2)c2ccccc23)cc1` (stereo not drawn), the Potency result in test [1], in test [2] and in test [4] was “inactive” throughout. The outcome in test [3] was “inactive [at 12.7 µM]”.

As for `Cc1ccc(NS(=O)(=O)c2cccc(C(=O)OCC(=O)NCc3ccco3)c2)cc1`, the Potency entry in test [1], in test [2], in test [3] and in test [4] was “inactive” each time.

For `COc1ccc(NC(=O)CN2CCN(c3c(C)cc(C)cc3C)CC2)cc1`, the Potency entry in test [1] and in test [3] was “inactive” throughout. For the same compound, the activation in test [2] is 7.83% [at 17.1 µM, percent relative to cAMP agonist control]; in test [4] it was 16.1% [at 30.8 µM].

Consider `C/C(=N\NS(=O)(=O)c1ccc(C(C)(C)C)cc1)c1ccccc1`, for which the Potency entry in test [1] and in test [3] was “inactive” throughout. The activation is 13.7% [at 17.1 µM, percent relative to cAMP agonist control] in test [2] and 25% [at 30.8 µM] in test [4].

For `CCC(C)Cn1c(O)cc2nn(-c3nc4ccccc4s3)c(=O)c-2c1C` (stereo not drawn), in test [5], the Potency is 75.7 µM (active). For the same compound, the Potency entry in test [1] and in test [3] was “inactive” in each case. In test [2], the activation is -0.693% [at 17.1 µM, percent relative to cAMP agonist control]. Moreover, the activity change, negative = inhibition in test [6] was -16.7% [at 30.8 µM].

In the case of `CCCCn1c(CNC(=O)C23CC4CC(CC(C4)C2)C3)nnc1SCC(=O)Nc1nnc(C)s1`, the Potency result in test [1] and in test [3] was “inactive” in each case. In addition, the activation is 3.57% [at 17.1 µM, percent relative to cAMP agonist control] in test [2] and 1.72% [at 30.8 µM] in test [4].

As for `Nc1ccc(N2CCCCC2)c2nonc12`, the Potency result in test [1] and in test [3] was “inactive” throughout. The activation in test [2] was -6.41% [at 17.1 µM, percent relative to cAMP agonist control]; in test [4], 6.94% [at 30.8 µM].

As for `CC1=CCC[C@@H]2[C@@](C)(CC/C(C)=C/C(=O)O)[C@H](C)CC[C@@]12C`, the Potency entry in test [1] and in test [3] was “inactive” each time. Moreover, the activation in test [2] was 7.29% [at 17.1 µM, percent relative to cAMP agonist control]; in test [4] it was 10.7% [at 30.8 µM].

Take `O=C(CSc1nnc(-c2cccs2)n1Cc1ccco1)Nc1ccc2c(c1)OCO2`: the Potency result in test [1], in test [2], in test [3] and in test [4] was “inactive” throughout.

As to `Cc1cc(C)c(OCC(=O)N(Cc2ccco2)Cc2ccco2)c(C)c1`, the Potency entry in test [1], in test [2], in test [3] and in test [4] was “inactive” each time.

On to `CCCC[C@@H]1C[C@H]1[C@@H](NC(=O)c1ccco1)c1ccc(Cl)cc1`, for which the Potency result in test [1], in test [2], in test [3] and in test [4] was “inactive” each time.

As for `C=CCNC(=O)c1oc2ccc(S(=O)(=O)N(CC)CC)cc2c1C`, the Potency result in test [1], in test [2], in test [3] and in test [4] was “inactive” throughout.
